Experiment [1] is described as follows: CCTE_Shafer_MEA_dev_per_burst_spike_percent: CCTE's Neural Network Formation Assay for Percent of Spikes in a Burst, Shafer Lab (AID 2284032; active = hit-call score of the fitted dose curve at least 0.9, where 1 is the maximum; inactive = score below 0.9;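 for AC50: fitted as a decrease in burst spike percentage below DMSO baseline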). The procedure, abridged:
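Rat primary cortical neurons on 16-electrode MEA wells, dosed from plating day 0 for 12 days with renewal on DIV 5 and 9; spikes-in-bursts percentage averaged over bursting electrodes, collapsed as AUC across days 5, 7, 9, 12; loss direction versus DMSO.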

Experiment [2] is described as follows: CCTE_Shafer_MEA_dev_burst_rate: CCTE's Neural Network Formation Assay for Burst Rate, Shafer Lab (AID 2284042; active = hit-call score of the fitted dose curve at least 0.9, where 1 is the maximum; inactive = score below 0.9;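 for AC50: potency for loss of burst rate below DMSO control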). The procedure, abridged:
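Rat primary cortical cultures on PEI/laminin MEA; compound from plating, re-dosed at DIV 5, 9 media change. Single-electrode bursts/recording length, well mean of active electrodes; AUC over DIV 5–12 recordings; loss-of-signal vs DMSO.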

Experiment [3] can be described thus: CCTE_Shafer_MEA_dev_per_burst_interspike_interval: CCTE's Neural Network Formation Assay for Burst Interspike Interval, Shafer Lab (AID 2284044; active = hit-call score of the fitted dose curve at least 0.9, where 1 is the maximum; inactive = score below 0.9;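 note: mean spike spacing inside bursts as AUC over recordings on days 5 7 9 12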;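 for AC50: potency for a decrease of within-burst interspike interval below DMSO level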). In outline: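 Rat cortical primary cultures, 16 electrodes/well; compound from plating, renewed with full media change DIV 5 and 9. Spikes via adaptive detector; per-burst ISI well-mean over active bursting electrodes; AUC of DIV 5/7/9/12 recordings; loss-direction fit vs DMSO.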

A short description of experiment [4]: CCTE_Shafer_MEA_dev_burst_duration_mean: CCTE's Neural Network Formation Assay for Mean Burst Duration, Shafer Lab (AID 2284045; active = hit-call score of the fitted dose curve at least 0.9, where 1 is the maximum; inactive = score below 0.9;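 for AC50: curve fitted for loss meaning shorter burst duration than DMSO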). The procedure, abridged: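 Read-out: average first-to-last-spike interval within single-electrode bursts, averaged over bursting electrodes per well, then summarised as area under the curve across days 5, 7, 9 and 12. Developing rat cortical networks were exposed from day 0.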

Experiment [5] can be described thus: CCTE_Deisenroth_AIME_384WELL_CTox_Active: Cytotoxicity Assessment (CTOX) in CCTE's 384-well Estrogen Receptor Transactivation Assay with AIME metabolic competence (metabolism positive), Deisenroth Lab (AID 2284037).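 Note: chemicals first conditioned 2 h by alginate-bound induced rat liver S9 before cells; activity means signal loss indicating cell death.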 In outline: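 Cytotoxicity in VM7Luc4E2 breast cells, 24 hour, measured as protease-substrate fluorescence loss, after 2-hour metabolic conditioning with induced rat hepatic S9 in alginate microspheres. Concentrations 0.002 - 200 uM, 10 points, bidirectional fitting.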

Experiment [6] has as its target Estrogen receptor (Homo sapiens) (UniProt P03372). The experiment in a line: CCTE_Deisenroth_AIME_384WELL_LUC_Inactive: CCTE's 384-well Estrogen Receptor Transactivation Assay without AIME metabolic competence (ERTA luciferase; metabolism negative), Deisenroth Lab (AID 2284038).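 Note: hits raise estrogen receptor luciferase signal so potencies reflect agonists.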 In outline: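 Metabolism-negative mode: chemicals (10-point, 0.002–200 uM) held 2 h with alginate-water microspheres, then conditioned medium applied to VM7Luc4E2 cells for 24 h. Luciferase induction referenced to 17beta-estradiol.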

Experiment [7] in a line: CCTE_Deisenroth_AIME_384WELL_CTox_Inactive: Cytotoxicity Assessment (CTOX) in CCTE's 384-well Estrogen Receptor Transactivation Assay without AIME metabolic competence (metabolism negative), Deisenroth Lab (AID 2284039).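 Note: cell viability via live-cell protease substrate cleaved to fluorescent probe; loss of fluorescence signal means loss of viability.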 The procedure, abridged: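 VM7Luc4E2 human breast cells received conditioned medium from a 2 h incubation of chemical with alginate-water microspheres (no S9), then were exposed 24 h. Viability was read as protease-substrate cleavage to a fluorescent probe; loss of signal was fitted bidirectionally over 0.002–200 uM.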

For experiment [8], the target named is Estrogen receptor (Homo sapiens) (UniProt P03372). Description: CCTE_Deisenroth_AIME_384WELL_LUC_Shift: CCTE's 384-well Estrogen Receptor Transactivation Assay with AIME metabolic competence data shift (ERTA luciferase; difference in metabolism positive and negative), Deisenroth Lab (AID 2284041; active = hit-call score of the fitted dose curve at least 0.9, where 1 is the maximum; inactive = score below 0.9;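 note: shift is response with S9 minus without S9 so positive means metabolism raised ER signal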). The procedure, abridged: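 Test chemicals (0.002–200 uM, 10-point) were pre-incubated 2 h with alginate microspheres containing phenobarbital/beta-naphthoflavone-induced male Sprague Dawley rat liver S9 or water, then medium was transferred to VM7Luc4E2 cells for 24 h luciferase readout; shift = S9-positive minus S9-negative normalized response.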

Experiment [9] can be described thus: CCTE_Shafer_MEA_dev_bursting_electrodes_number: CCTE's Neural Network Formation Assay for Number of Bursting Electrodes, Shafer Lab (AID 2284043).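 For AC50: potency is for loss of bursting electrodes relative to DMSO.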 The procedure, abridged: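 Read-out is the per-well number of electrodes bursting at least once every 2 minutes, recorded on days 5, 7, 9 and 12 and collapsed by trapezoidal area under the curve. Cultures were primary rat cortical neurons on MEA plates, treated continuously from plating.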

The nature of experiment [10]: CCTE_Shafer_MEA_dev_active_electrodes_number: CCTE's Neural Network Formation Assay for Number of Active Electrodes, Shafer Lab (AID 2284040).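 For AC50: potency for loss of active electrodes versus DMSO so lower counts are hits.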 In outline:
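Primary rat cortical neurons on 16-electrode MEA wells, exposed from day 0 through day 12 with compound renewed at DIV 5 and 9 feeds. Active electrodes (mean firing ≥5 spikes/min) counted at DIV 5, 7, 9, 12; trapezoidal AUC across days, loss-of-signal versus DMSO.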

Inconclusive results are not listed. The source made the active and inactive calls. Rule for the calls, unless noted: active = hit-call score of the fitted dose curve at least 0.9, where 1 is the maximum; inconclusive = response in the unintended direction; inactive = score below 0.9.

Chain of Estrogen receptor (Homo sapiens) (P03372 whole entry, looked up): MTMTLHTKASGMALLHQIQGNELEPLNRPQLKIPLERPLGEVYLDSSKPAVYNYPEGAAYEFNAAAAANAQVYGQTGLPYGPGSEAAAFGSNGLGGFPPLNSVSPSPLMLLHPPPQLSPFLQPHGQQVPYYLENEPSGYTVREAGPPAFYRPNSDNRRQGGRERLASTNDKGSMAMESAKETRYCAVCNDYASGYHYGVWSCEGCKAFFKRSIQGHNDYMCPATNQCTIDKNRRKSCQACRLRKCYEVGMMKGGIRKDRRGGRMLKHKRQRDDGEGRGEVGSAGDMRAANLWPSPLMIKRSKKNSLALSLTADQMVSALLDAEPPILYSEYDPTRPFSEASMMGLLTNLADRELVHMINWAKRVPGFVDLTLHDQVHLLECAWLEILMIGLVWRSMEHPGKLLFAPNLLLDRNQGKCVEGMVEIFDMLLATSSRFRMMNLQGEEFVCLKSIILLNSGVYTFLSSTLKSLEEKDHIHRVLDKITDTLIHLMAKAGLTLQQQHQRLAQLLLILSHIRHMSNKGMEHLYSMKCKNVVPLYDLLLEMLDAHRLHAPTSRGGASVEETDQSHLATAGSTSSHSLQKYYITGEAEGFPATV

For `FC(F)=C(F)OC(F)(F)C(F)(F)C(F)(F)F`, the outcome in [1], in [2], in experiment [3] and in experiment [4] was inactive.
For `O=S1(=O)OC(c2ccc(O)cc2)(c2ccc(O)cc2)c2ccccc21`, the molecule was called inactive in experiment [5], in experiment [6], in [7] and in experiment [8].
With `CCCCC/C=C\CCC=O`, the AC50 in experiment [5] is 100 µM (active). The result in experiment [6], in experiment [7] and in experiment [8] was inactive.
As for `CO[Si](OC)(OC)c1ccccc1`, the outcome in experiment [5], in experiment [6] and in [8] was inactive.
On to `O=C(c1ccccc1)C1CCC1`, for which the outcome in [6] and in experiment [8] was inactive.
Consider `N[C@H]1C(O)O[C@H](CO)[C@H](O)[C@@H]1O` (some centres not stated), for which the molecule was classed as inactive in [1], in experiment [2] and in experiment [4]. Besides, the results for the AC50 in experiment [9] and in [3] were 24.8 µM (active) and 2.98 µM (active), respectively.
With `COC(F)(F)C(F)(C(F)(F)F)C(F)(F)F`, the molecule was classed as inactive in [1], in [10], in experiment [2], in experiment [9], in experiment [3] and in experiment [4].
Consider `NC(CO)(CO)CO`, for which the result in [6], in experiment [7] and in [8] was inactive.
With `CC=CC(F)(F)C(F)(F)C(F)(F)F`, the molecule was called inactive in experiment [1], in experiment [10], in experiment [2], in experiment [9], in [3] and in experiment [4].
In the case of `CCCCC(CC)CCC(CC(C)C)OS(=O)(=O)O` (configuration not stated), the outcome in experiment [6], in experiment [7] and in experiment [8] was inactive.
Regarding `c1ccc2c(c1)ccc1cc3c(ccc4ccccc43)cc12`, the molecule was called inactive in experiment [1], in experiment [6], in experiment [7], in experiment [10], in [8] and in experiment [2]. The molecule was classed as inactive in [9], in experiment [3] and in experiment [4].
Take `O=c1cc(-c2ccccc2)oc2ccccc12`: the call in experiment [5], in [6], in experiment [7] and in experiment [8] was inactive.
With `Cc1ccc(C(C)c2ccc(C)c(C)c2)cc1C`, the outcome in experiment [6] was inactive. The AC50 in [8] was 0.000413 µM (active).
As for `O=C1CCCC1`, the outcome in [5], in experiment [6] and in experiment [8] was inactive.
As for `C=CC(=O)NC(C)(C)CS(=O)(=O)O`, the molecule was classed as inactive in experiment [5], in [6], in experiment [7] and in experiment [8].
Take `O=S(=O)(O)c1ccccc1C=Cc1ccc(-c2ccc(C=Cc3ccccc3S(=O)(=O)O)cc2)cc1`: the result in experiment [6] and in [8] was inactive.
Regarding `CCCCCCCC[N+](C)(CCCCCCCC)CCCCCCCC`, the figures for the AC50 in experiment [5] and in experiment [7] were 39.3 µM (active) and 19.2 µM (active), respectively. Further, the outcome in experiment [8] was inactive.
Take `CC=C1CC2C=CC1C2` (configuration not stated): the call in experiment [5], in [6], in [7] and in experiment [8] was inactive.
Turning to `OC1CCCC1`, the molecule was classed as inactive in [5], in [6], in experiment [7] and in experiment [8].
As to `CN(C)c1ccc(C(=N)c2ccc(N(C)C)cc2)cc1`, the AC50 is 1.92 µM (active) in [1]; 100 µM (active) in experiment [5]; 31.1 µM (active) in [7]; 2.89 µM (active) in experiment [10]; 1.71 µM (active) in experiment [2]; 2.27 µM (active) in experiment [9]. The AC50 in experiment [3] was 3.43 µM (active); in experiment [4] it was 4.06 µM (active). The outcome in experiment [8] was inactive.
As to `CCCCCc1ccc(Cl)cc1`, the call in experiment [5], in [6] and in [8] was inactive.

Usually AC50 stands for the midpoint of the concentration-response curve, whichever way the signal moves.
